# High-throughput results from PubChem BioAssay.
# FAS TE block – inhibitors of human fatty acid synthase thioesterase domain. hit rate 0.67% among 360,000. P49327. recombinant FAS-TE, OMFH fluorogenic substrate, fluorescence endpoint. AID 602261. inhibition, % at 15 µM;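 active means compounds whose normalised, plate-corrected inhibition of enzyme fluorescence in the single-dose primary screen is 50% or more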;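 further: 0% = DMSO with enzyme and 100% = substrate without enzyme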
# Target sequence (P49327 whole entry, looked up, the tested form may be a part): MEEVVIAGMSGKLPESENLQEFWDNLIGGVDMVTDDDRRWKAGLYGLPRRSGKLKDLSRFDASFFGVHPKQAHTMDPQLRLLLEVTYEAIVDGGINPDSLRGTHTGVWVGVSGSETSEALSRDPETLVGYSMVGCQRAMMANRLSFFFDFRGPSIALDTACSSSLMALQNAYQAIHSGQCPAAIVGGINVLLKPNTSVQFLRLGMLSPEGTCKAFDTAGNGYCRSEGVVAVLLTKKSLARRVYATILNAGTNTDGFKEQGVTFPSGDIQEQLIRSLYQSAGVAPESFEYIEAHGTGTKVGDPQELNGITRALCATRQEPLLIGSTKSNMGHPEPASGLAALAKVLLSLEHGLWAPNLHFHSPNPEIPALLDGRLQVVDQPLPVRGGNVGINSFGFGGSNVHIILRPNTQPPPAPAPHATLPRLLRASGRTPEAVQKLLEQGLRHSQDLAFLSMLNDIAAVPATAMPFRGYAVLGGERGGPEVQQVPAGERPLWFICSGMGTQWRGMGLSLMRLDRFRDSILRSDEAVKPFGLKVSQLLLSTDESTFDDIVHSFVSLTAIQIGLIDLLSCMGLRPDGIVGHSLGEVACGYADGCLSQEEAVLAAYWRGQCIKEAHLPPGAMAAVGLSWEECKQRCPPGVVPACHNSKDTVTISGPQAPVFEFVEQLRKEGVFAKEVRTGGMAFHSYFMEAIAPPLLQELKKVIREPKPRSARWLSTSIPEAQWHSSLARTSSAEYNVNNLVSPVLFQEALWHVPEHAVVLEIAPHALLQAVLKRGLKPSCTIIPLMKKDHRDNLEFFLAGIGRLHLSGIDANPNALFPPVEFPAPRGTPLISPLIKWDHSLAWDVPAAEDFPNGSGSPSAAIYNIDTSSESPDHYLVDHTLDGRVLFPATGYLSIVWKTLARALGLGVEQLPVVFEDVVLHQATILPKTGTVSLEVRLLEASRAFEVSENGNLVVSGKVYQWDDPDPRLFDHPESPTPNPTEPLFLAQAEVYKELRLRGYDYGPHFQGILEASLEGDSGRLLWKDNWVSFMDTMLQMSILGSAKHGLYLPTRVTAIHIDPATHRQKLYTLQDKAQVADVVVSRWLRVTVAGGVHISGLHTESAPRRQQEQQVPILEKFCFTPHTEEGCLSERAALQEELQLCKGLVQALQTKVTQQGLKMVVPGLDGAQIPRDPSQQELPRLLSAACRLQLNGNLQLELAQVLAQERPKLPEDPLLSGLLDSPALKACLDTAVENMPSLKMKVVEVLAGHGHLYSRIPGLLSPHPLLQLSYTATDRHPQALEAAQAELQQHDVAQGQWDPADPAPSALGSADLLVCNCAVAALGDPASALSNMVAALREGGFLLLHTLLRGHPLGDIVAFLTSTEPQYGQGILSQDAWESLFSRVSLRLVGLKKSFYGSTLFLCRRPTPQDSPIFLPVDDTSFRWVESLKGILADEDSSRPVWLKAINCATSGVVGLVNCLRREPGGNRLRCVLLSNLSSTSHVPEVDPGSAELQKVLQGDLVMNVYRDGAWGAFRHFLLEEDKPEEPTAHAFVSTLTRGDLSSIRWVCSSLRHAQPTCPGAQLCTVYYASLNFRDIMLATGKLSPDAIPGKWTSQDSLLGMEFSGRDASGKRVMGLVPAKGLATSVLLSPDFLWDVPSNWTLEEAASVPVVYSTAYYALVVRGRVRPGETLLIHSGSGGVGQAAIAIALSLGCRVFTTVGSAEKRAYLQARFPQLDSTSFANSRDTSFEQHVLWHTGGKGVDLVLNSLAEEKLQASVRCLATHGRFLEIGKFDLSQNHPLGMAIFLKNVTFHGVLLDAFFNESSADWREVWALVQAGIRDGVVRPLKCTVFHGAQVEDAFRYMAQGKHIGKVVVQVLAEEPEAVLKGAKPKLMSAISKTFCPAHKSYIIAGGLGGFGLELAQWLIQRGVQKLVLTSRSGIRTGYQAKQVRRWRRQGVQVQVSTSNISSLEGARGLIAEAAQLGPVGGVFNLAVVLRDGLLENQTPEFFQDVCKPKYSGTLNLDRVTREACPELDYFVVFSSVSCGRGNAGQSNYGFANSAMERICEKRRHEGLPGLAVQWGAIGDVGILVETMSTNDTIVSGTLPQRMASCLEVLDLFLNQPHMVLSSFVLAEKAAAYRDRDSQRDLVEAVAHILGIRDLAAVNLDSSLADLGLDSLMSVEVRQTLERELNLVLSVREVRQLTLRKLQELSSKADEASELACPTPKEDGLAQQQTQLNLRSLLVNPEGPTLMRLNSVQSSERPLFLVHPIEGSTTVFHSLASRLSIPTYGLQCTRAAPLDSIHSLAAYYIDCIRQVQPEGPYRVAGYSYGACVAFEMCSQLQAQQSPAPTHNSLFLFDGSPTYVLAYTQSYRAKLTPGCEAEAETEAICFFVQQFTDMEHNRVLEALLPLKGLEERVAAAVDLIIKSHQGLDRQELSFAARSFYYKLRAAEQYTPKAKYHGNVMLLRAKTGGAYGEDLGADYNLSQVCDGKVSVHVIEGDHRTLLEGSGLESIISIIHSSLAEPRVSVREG
# rCAG binder – r(CAG) repeat RNA binding | TO-PRO-1 dye displacement fluorescence | AID 651821 | inhibition, % at 3 µM | hit rate 1.3% among 370,000;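 active means inhibition above the plate cutoff, the mean of all test compounds on that plate plus 3 SD, cut at about 35% in these data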;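 further: 0% = DMSO alone and 100% = 100 µM mitoxantrone as full dye displacement; higher means more dye released from RNA so lower well fluorescence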
# NR3A LBD binder – NR3A (human) ligand-binding domain modulation | NR3A LBD differential scanning fluorimetry, Tm shift; 0% = protein alone, 100% = glycine-bound protein | AID 1259313 | Tm shift relative to glycine control, % at 25 µM | hit rate 2.5% among 340,000;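 active means melting temperature shift of at least 10% of the positive control shift, at one fixed dose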
# NadD block – inhibitors of Staphylococcus aureus NadD; purified NadD enzyme, colorimetric absorbance read-out; inhibition, % at 20 µM; hit rate 0.78% among 360,000; AID 602399; in the data active means inhibition above about 26%
# * = called active by the depositor; . = not tested or not shown. The list is not random: actives were taken first. Their share in the collection is about 4.3%.
SMILES,FAS TE block,rCAG binder,NR3A LBD binder,NadD block
COC(=O)[C@]12CCCCC=C1N(Cc1ccc(OC)cc1)C(=O)[C@@H]2CC(=O)NCCC(C)C,.,-2,.,.
COc1ccccc1NC(=O)COc1ccc(/C=N/NC(=O)CSCc2ccc(Cl)cc2)cc1,17,5,5,-1
COC(=O)[C@]12C[C@H](CC(=O)NCc3cccs3)C(=O)N(Cc3cccc4ccccc34)C1=C[C@H](C(C)(C)C)O[C@@H]2C,.,2,.,.
O=S(=O)(N/N=C/c1ccccc1OCc1ccc(Cl)cc1)c1ccccc1,37,20,13*,-2
COc1ccc(CN2C[C@H](COCc3ccccc3)Oc3cccc(N4CCCC4)c3S2(=O)=O)cc1,.,8,.,.
COC(=O)C1CN(Cc2cn(Cc3ccc(Cl)cc3)nn2)CCS(=O)(=O)N1Cc1ccc(OC)cc1 (centres undefined),.,7,.,.
N#Cc1ccc(-c2csc(NNC(=O)c3ccccc3)n2)cc1,4,7,-2,4
Cc1cccc(Nc2nc(-c3ccc(O)cc3O)cs2)n1,24,29,40*,10
CCOc1cc(-c2nc(-c3ccccc3OC)no2)cc(OCC)c1OCC,30,-1,11*,-10
O=C(c1ccc(S(=O)(=O)N2CCCC2)cc1)N1CCC(CN2C(=O)c3cccc4cccc(c34)C2=O)CC1,3,1,0,1
Cc1cc(NC(=O)c2cc(Cl)ccc2Cl)no1,-2,-2,2,-2
N#C/C(=C(/O)COC(=O)CSc1ccc2ccccc2c1)c1nc2ccccc2[nH]1,3,24,20*,13
O=C(NC(=S)Nc1nc(-c2ccc([N+](=O)[O-])cc2)cs1)c1ccco1,5,7,20*,23
Cc1cccc(N2CCN(C(=O)CNC(=O)Cc3ccccc3)CC2)c1C,2,0,1,-4
O=C(CCc1ccccc1Cl)Nc1ccc(S(=O)(=O)N2CCOCC2)cc1,12,9,19*,-3
Cc1cccc(NC(=O)CSc2nc3nc4c(cc3c(=O)n2-c2ccccc2)CCCC4)c1,18,6,19*,15
O=C(Nc1ccc(Oc2ccccc2)cc1)C1CCN(c2nnc(-n3cccc3)s2)CC1,.,13,.,.
Cc1ccc(S(=O)(=O)NCC(=O)N2CCN(c3ccccn3)CC2)s1,.,0,.,.
C[C@H]1CN([C@@H](C)CO)C(=O)c2cccc(NC(=O)Nc3ccc(C(F)(F)F)cc3)c2O[C@@H]1CN(C)C(=O)Nc1ccc(F)cc1,45,15,21*,-9
Cc1ccc(/C=N/n2c(-c3ccc(Cl)cc3)n[nH]c2=S)s1,-3,6,21*,15
CCN(CC)c1ccc(C(=C2C=CC(=[N+](CC)CC)C=C2)c2ccc(N(CC)CC)cc2)cc1,26,22,351*,6
O=C(CSc1nc2ccccc2s1)c1ccc(O)cc1O,-2,20,30*,-11
Cc1cc(NC(=O)/C=C/c2ccccc2Cl)n(-c2nc3ccccc3[nH]2)n1,6,4,16*,29
COc1ccc(/C=N\NC(=O)c2ccccc2Br)cc1COc1c(F)c(F)cc(F)c1F,16,5,-6,-7
NC(=O)C1=CN([C@@H]2O[C@H](COP(=O)(O)OP(=O)(O)OC[C@H]3O[C@@H](n4cnc5c(N)ncnc54)[C@H](O)[C@@H]3O)[C@@H](O)[C@H]2O)C=CC1,.,2,.,.
SMILES,FAS TE block,rCAG binder,NR3A LBD binder,NadD block
COC(=O)c1ccc(N2C(=O)CC(SCC(=O)Nc3ccc(OC)cc3)C2=O)cc1 (centres undefined),-8,4,7,-4
O=C1NC(=Nc2ccc3ccccc3c2)S/C1=C/c1ccco1,3,44*,-14,34*
O=C(COC(=O)CN1C(=O)NC2(CCCCC2)C1=O)Nc1cc(F)ccc1F,1,-1,1,6
CCCCC(CCC(=O)O)(C(=O)OCC)c1csc(Nc2ccc(C)cc2)n1 (centres undefined),0,31,-2,-13
Cc1ccccc1NC(=O)Nc1ccc2c(c1)C(=O)N(C)[C@H]1CC[C@H](CC(=O)NCC3CC3)O[C@@H]1CO2,.,2,.,.
Cc1cccc(NC(=O)CSc2nnc(NC(=O)C3CC3)s2)c1C,-5,-3,-1,8
Cc1[nH]c2ccccc2c1C(=O)CSC(=S)N1CCOCC1,3,-2,14*,-6
Nc1nc(-c2ccc([N+](=O)[O-])cc2)c(C(=O)Nc2ccc(Cl)cc2)s1,-5,0,4,-8
Cc1ccc(OCCOC(=O)c2sc(=S)n(C)c2C)cc1,58*,2,-1,-4
COc1ccc(Cl)cc1NC(=S)Nc1ccc(Cl)cn1,-3,1,16*,2
O=C(CSc1nc2ccccc2n1Cc1ccccc1)NN=C/C=C/c1ccccc1,.,8,.,.
CC(=O)Oc1ccc(C(=O)Cc2ccc3ccccc3n2)c(O)c1C,13,2,12*,-2
CC(NC(=O)c1ccc(CS(C)(=O)=O)cc1)c1ccc(-c2ccccc2)cc1 (centres undefined),1,-1,2,-1
CC(=O)Nc1ccc(C=NNc2ccc([N+](=O)[O-])cn2)cc1,8,2,24*,-1
COc1cc(/C=C2/SC(=O)N(Cc3ccccc3)C2=O)ccc1OCc1ccncc1,4,8,-4,5
COc1cccc(C(=O)N[C@H](C(=O)N2CCC[C@H]2C(=O)NCCc2ccccc2Cl)c2ccccc2)c1,.,0,.,.
OC(CN1CCCCC1)Cn1c2ccc(Cl)cc2c2cc(Cl)ccc21 (centres undefined),-48,15,-9,3
COc1cccc(C(=O)NNC(=O)c2ccccc2)c1,-2,-1,2,-3
Cc1cc(-n2c(SCC(=O)Nc3ccc(F)c(F)c3)nc3n[nH]c(C)c3c2=N)ccc1Cl,6,9,26*,26
COC(=O)[C@]12C[C@H](CC(=O)NCc3cccc4ccccc34)C(=O)N(Cc3cccc4ccccc34)C1=C[C@H](C1CCCC1)O[C@@H]2C,.,10,.,.
COc1ccc(OCC(=O)Nc2c3c(nn2C(C)(C)C)CS(=O)(=O)C3)cc1,-4,-2,-1,-4
Cc1cc(C)cc(NC(=O)N2CCN(Cc3nc4ccccc4c(=O)[nH]3)CC2)c1,.,0,.,.
COc1ccc(/C=N/n2cnc3c(sc(=S)n3-c3ccccc3)c2=O)cc1,3,-2,16*,-2
Cc1ccc(SCC(=O)Nc2ccc(C(=O)Nc3ccc(O)cc3)cc2)cc1,-9,6,19*,4
Cc1ccccc1-c1ccc2c(c1)[C@@H]1C[C@H](N(C)S(=O)(=O)c3ccc(Cl)cc3)[C@H]([C@H](C)O)CN1CC2,.,6,.,.
SMILES,FAS TE block,rCAG binder,NR3A LBD binder,NadD block
COc1cccc(N(C)C(=O)[C@@H](C2CC2)[C@@H](O)c2ccc(C(C)=O)cc2)c1,.,7,.,.
O=C(COCc1ccccc1)N[C@@H]1c2ccccc2CC[C@@H]1OCc1ccccc1,19,1,17*,0
COc1ccc(/C(O)=C/C(=O)C(=O)NNC(=O)C(O)(c2ccccc2)c2ccccc2)cc1,3,44*,-7,11
Cc1cc(NC(=O)c2ccc([N+](=O)[O-])cc2)no1,0,1,3,-1
COc1ccc(NS(=O)(=O)c2cccc(C(=O)O)c2)cc1,-12,2,-1,-2
CC1=C(C(=O)Nc2ccccc2)C(c2ccc(O)cc2)N2C(=O)CSC2=N1 (centres undefined),-25,29,12*,8
COc1ccccc1C(=O)O/N=C(\N)c1ccc(Cl)cc1,0,-2,-15,-6
CCCCOc1ccc(C(=O)NC2CCCCN(Cc3ccccc3C)C2=O)cc1 (centres undefined),.,-1,.,.
COc1ccc2oc(-c3ccc(NC(=O)c4ccc(N5CCOCC5)c([N+](=O)[O-])c4)cc3)nc2c1,7,0,37*,-18
CCOc1cc(/C=N/NC(=O)c2nnn(-c3nonc3N)c2C)ccc1OCc1cccc(F)c1,-4,4,26*,23
CCc1ccccc1NC1c2ccccc2C(=O)N1c1cc(C)ccn1 (centres undefined),5,1,17*,-5
O=C(CSc1nc2cc(Cl)c(Cl)cc2[nH]1)c1ccc2c(c1)OCO2,21,5,17*,8
O=[N+]([O-])c1cc(C(F)(F)F)ccc1NCCNC(=S)Nc1ccc(Cl)cc1,34,12,15*,-4
COc1cccc(Nc2ccc(Nc3cccc(OC)c3)nn2)c1,13,5,33*,-3
CCc1ccc(NC(=S)Nc2ccc3cn[nH]c3c2)cc1,-14,3,14*,2
Cc1ccccc1CNC(=O)CN1CCCc2ccccc21,.,1,.,.
Clc1ccc([C@H]2OC[C@@]3(CNCC4CC4)CS[C@H](c4ccc(Cl)cc4)N23)cc1,.,2,.,.
O=C(CN1c2ccccc2Sc2ccccc21)NNC(=O)Nc1cccc(Cl)c1,11,23,18*,7
